# Measurements from PubChem BioAssay (NCI).
# This is part of a sample that, as a whole, favours compounds with a hit. Of some 83,000 tested, about 20% had one in any assay.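 Each cell line was grown in a 96-well plate and treated with one concentration of compound for 48 hours. Values below 10 were considered active.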 Unmarked numbers belong to inactive results. Activity calls are given as the source filed them.
# Columns and labels:
# Experiment in all cases: NCI-60 one-dose screen, 48 h (100 = growth as untreated, 0 = no growth, -100 = all killed)
# Conditions in all cases: 10 µM
# NCI-H23 lung = tested on: NCI-H23 lung
# NCI-H322M lung = tested on: NCI-H322M lung
# HOP-62 NSCLC = tested on: HOP-62 NSCLC
# HOP-92 NSCLC = tested on: HOP-92 NSCLC
# A549/ATCC NSCLC = tested on: A549/ATCC NSCLC
# 786-0 renal = tested on: 786-0 renal
# DU-145 prostate = tested on: DU-145 prostate
# MALME-3M melanoma = tested on: MALME-3M melanoma
# MDA-MB-231 breast = tested on: MDA-MB-231 breast
# SF-268 CNS = tested on: SF-268 CNS
# SF-295 CNS = tested on: SF-295 CNS
# UACC-257 melanoma = tested on: UACC-257 melanoma
# M14 melanoma = tested on: M14 melanoma
# NCI-H226 lung = tested on: NCI-H226 lung
# NCI-H460 lung = tested on: NCI-H460 lung
# NCI-H522 lung = tested on: NCI-H522 lung
# COLO 205 colon = tested on: COLO 205 colon
# RXF 393 renal = tested on: RXF 393 renal
# SF-539 CNS = tested on: SF-539 CNS
SMILES,growth (NCI-H23 lung),growth (NCI-H322M lung),growth (HOP-62 NSCLC),growth (HOP-92 NSCLC),growth (A549/ATCC NSCLC),growth (786-0 renal),growth (DU-145 prostate),growth (MALME-3M melanoma),growth (MDA-MB-231 breast),growth (SF-268 CNS),growth (SF-295 CNS),growth (UACC-257 melanoma),growth (M14 melanoma),growth (NCI-H226 lung),growth (NCI-H460 lung),growth (NCI-H522 lung),growth (COLO 205 colon),growth (RXF 393 renal),growth (SF-539 CNS)
NC(=Nc1ccc(OCCCCCCCCn2ccnn2)cc1)c1ccccc1,20.1%,60.3%,18.2%,74.2%,24.4%,45.7%,26.7%,45.1%,13.8%,72.4%,10.1%,50.8%,18.4%,,,,,,
O=C(Nc1ccncc1)c1ccc(-n2c(=O)[nH]c3ccccc3c2=O)cc1,80.1%,97.6%,99%,77.1%,106%,94.2%,100%,96.3%,98.2%,110%,95.6%,109%,97.4%,87.4%,110%,84.9%,102%,88.9%,98.8%
CC1(C)CC[C@]23CC[C@]4(C)[C@H](CC[C@@H]5[C@@]6(C)CC[C@H](N)C(C)(C)[C@@H]6CC[C@]54C)[C@H]2[C@H]1OC3=O,-94.7% (active),-99.5% (active),-77.2% (active),-65.5% (active),-88.9% (active),-94.8% (active),-79.8% (active),-95.9% (active),-96.3% (active),-38.6% (active),-94.5% (active),-90.8% (active),-77.6% (active),-90% (active),-13.9% (active),-85.5% (active),-69.5% (active),-95.6% (active),-99.3% (active)
O=C(Nc1ccccc1)Nc1nc2ccccc2s1,78.5%,84.4%,77.2%,77.8%,89.5%,102%,104%,-10.2% (active),79.5%,111%,82.3%,20.8%,78.8%,72.1%,95.3%,72.3%,50.8%,110%,88.6%
